High-throughput results: PubChem, National Center for Advancing Translational Sciences (NCATS)
The full list was thinned out, with hits kept by preference.
Pf Dd2 inh: blocks in vitro growth of P. falciparum Dd2; Potency, µM (highest dose often 28.9 µM), for inactives: at the top dose activity, negative = inhibition, usual class: inhibitors; 120,000 tested, 4.3% active; P. falciparum Dd2 growth, SYBR Green, 72 h; active = well fitted inhibition curve with a large enough effect;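 also: plate controls were DMSO vehicle for no effect and reference drug for full effect; nearly all actives have a fitted effect of over 65% in size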
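Readout: SYBR Green fluorescence, 485 nm excitation, 535 nm emission, after ~16 h lysis at 37C. Before that, Dd2-infected red cells (2.5% hematocrit) grew 72 h with compound, 29 uM top final concentration.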
* = called active by the depositor; i = inactive; [ ] = another dose, or the depositor's remark. Potency is read from the fitted curve at half-maximal effect.

SMILES	Pf Dd2 inh
CCN1C(=O)CCC2(C(=O)NC(C)C)CCCC=C12 (stereo not drawn)	0%
COC(=O)c1c(NC(=O)COc2ccc(Cl)cc2C)sc2c1CCCCC2	19%
CN1CCN(c2nc3c(c(=O)[nH]2)CCN(Cc2ccccc2C#N)CC3)CC1	i[5.79 µM]
COc1ccccc1C(=O)Nc1c(C(=O)Nc2cc(Cl)ccc2C)sc2nc(C)cc(C)c12	2%
Cc1cnn(CCC(=O)N2CCC(C3CCN(S(C)(=O)=O)CC3)C2)c1 (stereo not drawn)	1%
CCc1c(C)sc2c1CCN(Cc1cccc(OC)c1)C2c1ccccc1 (stereo not drawn)	7.9µM*
Cc1nc(-c2c3n(c(=O)n(CC(=O)Nc4ccccc4F)c2=O)CCCCC3)no1	18%
